Each structure is given as a SMILES string. The source made the active and inactive calls. How the source made its calls: active means hit-call score of the fitted dose curve at least 0.9, where 1 is the maximum; inactive means score below 0.9.

Read-out in the test: Glutathione S-transferase M3 (GSTM3), GSTM3 (gene 2947)
In words: LTEA_HepaRG_GSTM3: Life Technologies and Expression Analysis (LTEA) Assay for Glutathione S-transferase M3 (GSTM3) using HepaRG (AID 2283501). To be noted: mRNA level, 48 h; actives raise or lower the signal. How it is done:
LTEA_HepaRG is a cell based, multiplexed-readout assay that uses HepaRG, a human liver cell line, with measurements taken at 48 hours after chemical dosing on a 96-well plate.LTEA_HepaRG_GSTM3 is one of 102 assay component(s) measured in the LTEA HepaRG cell culture assay. It is a marker of Oxidative Stress.Data from the assay component LTEA_HepaRG_GSTM3 was analyzed into 1 endpoint. This assay endpoint, LTEA_HepaRG_GSTM3, was analyzed with bidirectional fitting relative to DMSO as the negative control and baseline of activity. Using a type of inducible reporter, measures of mRNA induction for gain or loss-of-signal activity can be used to understand regulation of transcription factor activity. To generalize the intended target to other relatable targets, this assay endpoint is annotated to the transferase intended target family, where the subfamily is alkyl and aryl transferase.
A total of 1060 chemcials from the ToxCast library were tested in eight-point concentration-response experiments. Cell culture and cytotoxicity assays were conducted at Thermo Fisher Scientific's Custom Services facility (Madison, WI). A single lot of human HepaRG cells (Thermo Fisher Scientific, Frederick, MD) was used for the cell culture experiments. 96-well format collagen type I coated plates of human HepaRG cells were prepared using established methods. Briefly, cryopreserved HepaRG cells were thawed, plated at a density of approximately 100,000 cells/well in HepaRG Thaw, Plate, and General Purpose media (HPRG770, Thermo Fisher Scientific), and incubated for 48 hours. 0.5% DMSO was selected as vehicle control to balance the requisite need of DMSO in HepaRG cultures to maintain differentiation (for example, baseline metabolism, proportions of hepatocytes vs. cholangiocytes), while enabling further hepatic receptor pathway activation (for example, PXR and CAR) in response to chemical exposure. 48 hours after plating, the culture medium was replaced with HepaRG Serum-Free Incudtion Media. Cells were exposed to each test chemical in duplicate and maintained in CO2 incubators for another 48 hours. Chemical plates were thawed to room temperature and 200x concentrations of treatment groups were prepared. 8-point conentration-reponse curves were made with the highest exposure at 100 uM, followed by half-log dilutions, all in 0.5% DMSO. Each test plate contained variouse controls, induction positive controls (1mM phenobarbital), cytotoxicity positive controls ([…] aflatoxin B1), vehicle controls (0.5% DMSO), and total lysis controls (0.5% DMSO). Cell morphology images were taken using an Essen IncuCyte FLR automated microscope, with six 96-well plates imaged in about 24 minutes. Images were captured and exported and JPEG files. Spent culture media was transfered to black-well plates for the LDH assay, and remaining media was sorted at -80 C for later use. Cells were treated with RLT buffer and frozen until shipped for gene expression analysis. Total RNA was isolated from the cell suspension in 75 uL of Buffer RLT (Qiagen, Germantown, MD 20874) by Quintiles/Expression Analysis (Durham, NC) using a custom isolation procedure. Total RNA from each plate well was transferred to a preamplification plate. Fluidigm's 96.96 Dynamic ArrayTM (Fluidigm, Amsterdam, the Netherlands) technology was used for gene expression analyses by quantitative reverse transcription polymerase chain reaction (qRT-PCR, performed by Quintiles/Expression Analysis, Durham, NC)89. Standard TaqManTM Assays (Applied Biosystems/ThermoFisher Scientific, Foster City, CA) were used to assess the expression of 93 genes selected based on their selectivity and sensitivity to important hepatic receptors known to be modulated by environmental chemicals; importance in human hepatocyte functionality; and hepatotoxicity. […]
Take `Cc1cc(CCN2CCN(c3nsc4ccccc34)CC2)cc2c1NC(=O)CC2(C)C`: the call was inactive. For the molecule `CN1CCC[C@H]1c1cccnc1`, the molecule was called inactive.

`CC(C)(C)c1cccc(C(C)(C)C)c1O`: the outcome was inactive. For the molecule `CCCCC(CC)COC(=O)CCCCC(=O)OCc1ccccc1` (stereo not given), the molecule was classed as inactive. Take `C[C@@H]1C[C@H]2[C@@H]3CCC4=CC(=O)C=C[C@]4(C)[C@@]3(F)[C@@H](O)C[C@]2(C)[C@@]1(O)C(=O)COP(=O)(O)O`: the call was inactive. For `CCCOc1sc(C(=O)N2CCC(c3cc(CN)ccc3F)CC2)c(C)c1Br`, the molecule was called inactive.

`CCCCCCCCCCCCCCCS(=O)(=O)Oc1ccccc1`: the molecule was classed as inactive. Regarding `CC(=O)CC(C)(C)O`, the molecule was classed as inactive. As for `CCCCCCCCCCCCc1ccccc1S(=O)(=O)O`, the outcome was inactive. For the molecule `CCCCC(CC)COC(=O)CCCCC(=O)OCC(CC)CCCC` (stereo not given), the molecule was called inactive. On to `CC1=C(/C=C/C(C)=C/C=C/C(C)=C/C(=O)O)C(C)(C)CCC1`, for which the molecule was called inactive. `CC(C)(C)c1ccc(O)c(C(C)(C)C)c1`: the outcome was inactive. As to `COCC(C)O` (stereo not given), the result was inactive. On to `OC1CCCCC1`, for which the call was inactive. On the same count and under the same terms, for `CCCCCCCC(=O)O` the value was “inactive”. On to `CCCCCCCCC(=O)O`, for which the call was inactive. For `COc1ccc([N+](=O)[O-])cc1N`, the outcome was inactive. For the molecule `COCC(C)OCC(C)O` (stereo not given), the molecule was classed as inactive. For the molecule `CCCCCCCCCCCCN1CCCC1=O`, the outcome was inactive.

Take `CCc1nn(C2CCCCC2)c2cc(C3(C#N)CCC(C(=O)O)CC3)ccc12` (stereo not given): the call was inactive.

In the case of `O=C(O)Cc1cc(I)c(Oc2cc(I)c(O)c(I)c2)c(I)c1`, the AC50 was 33.5 µM (active). Take `CC[C@H](c1ccc(O)cc1)[C@@H](CC)c1ccc(O)cc1`: the call was inactive.

On to `CCCOC(=O)c1ccc(O)cc1`, for which the call was inactive. In the case of `CC(C)(C)CC(C)(C)c1ccc(O)c(-n2nc3ccccc3n2)c1`, the outcome was inactive.

As for `CC#C[C@]1(O)CC[C@H]2[C@@H]3CCC4=CC(=O)CCC4=C3[C@@H](c3ccc(N(C)C)cc3)C[C@@]21C`, the molecule was classed as inactive. With `O=C(OCCOCCOC(=O)c1ccccc1)c1ccccc1`, the molecule was classed as inactive. `Nc1cccc2c(N)cccc12`: the molecule was classed as inactive. On to `Oc1cc2ccccc2c2ccccc12`, for which the molecule was classed as inactive. With `CC(C)(C)c1cc(C(C)(C)C)c(O)c(C(C)(C)C)c1`, the outcome was inactive.

In the case of `Oc1cccc(O)c1`, the result was inactive.

For `CCCCOCCO`, the molecule was classed as inactive. Turning to `NC(=O)N1C(=O)C(C(=O)c2cc(Cl)cs2)c2cc(F)c(Cl)cc21` (stereo not given), the molecule was classed as inactive.

For the molecule `c1ccc2c(c1)ccc1ccccc12`, the result was inactive. Turning to `CN(C)C=O`, the result was inactive.

Regarding `CCCCCCC(=O)O`, the molecule was classed as inactive. Regarding `O=[N+]([O-])c1ccc(O)cc1`, the result was inactive. Take `CC(=O)NC1(c2cccc(F)c2)CCN(CC[C@@]2(c3ccc(Cl)c(Cl)c3)CN(c3ccccc3)C(=O)CO2)CC1`: the call was inactive. Regarding `CCC(C)(C)C1CCC(O)CC1` (stereo not given), the molecule was classed as inactive. `OC1CCC(C2CCCCC2)CC1` (stereo not given): the molecule was called inactive. `Cc1cc(C)c(O)c(C)c1`: the molecule was classed as inactive.

The record behind these values is PubChem BioAssay (EPA / NIEHS).
